Sampled rows, rich in hits. Any-hit rate of the full collection: about 21%.
CYP2C9 inh: human CYP2C9 inhibition. P11712. CYP2C9 Supersomes, luciferin-H conversion, luminescence. inhibition, % at 5 µM. actives 20% (n = 96,000). AID 777;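 active means blocking of liver enzyme CYP2C9 beyond about 50% at 5 µM, limit read from the data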
MRP resist rev: compounds reversing MRP-mediated drug resistance; H69AR cells + 2 uM doxorubicin, CellTiter-Glo, 72 h; differential viability (reversal), % at 10 µM; actives 0.04% (n = 85,000); AID 602;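 active means viability drop by adding the cancer drug above about 55%, with treated viability meeting a 40% cutoff, limit read from the data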;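 further: larger differential means the compound sensitizes cells more to doxorubicin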
MRP1 act: activates MRP-1. viability increase, % at 10 µM. actives 0.61% (n = 140,000). H69AR cells + doxorubicin, viability rescue, CellTiter-Glo. AID 799;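 active means viability gain under doxorubicin at or above a set limit, the compound median plus 3 SD, cut at about 4.7% in these data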;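 further: MRP-1 overexpressing cells given doxorubicin 25 µM after compound pretreatment; 18-22 h compound pretreatment then 72 h with doxorubicin before readout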
CYP2C9 activ: activators of human CYP2C9. recombinant CYP2C9, luciferin-H conversion, luminescence; active compounds read high; factor 1 = untreated enzyme, 0 = blocked. activation factor at 5 µM. actives 1.4% (n = 96,000);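 active means activation factor of 2 or more for CYP2C9 at a 5 µM dose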
CYP2C19 act: activators of human cytochrome P450 2C19; P33261; recombinant CYP2C19, luciferin-H EGE luminescence; active compounds read high; 0 = fully inhibited enzyme, 1 = untreated enzyme; activation factor at 5 µM; 96,000 tested, under 10 active;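 active means activation factor of at least 2 at 5 µM in the primary screen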
Target sequence (P33261 whole entry, looked up): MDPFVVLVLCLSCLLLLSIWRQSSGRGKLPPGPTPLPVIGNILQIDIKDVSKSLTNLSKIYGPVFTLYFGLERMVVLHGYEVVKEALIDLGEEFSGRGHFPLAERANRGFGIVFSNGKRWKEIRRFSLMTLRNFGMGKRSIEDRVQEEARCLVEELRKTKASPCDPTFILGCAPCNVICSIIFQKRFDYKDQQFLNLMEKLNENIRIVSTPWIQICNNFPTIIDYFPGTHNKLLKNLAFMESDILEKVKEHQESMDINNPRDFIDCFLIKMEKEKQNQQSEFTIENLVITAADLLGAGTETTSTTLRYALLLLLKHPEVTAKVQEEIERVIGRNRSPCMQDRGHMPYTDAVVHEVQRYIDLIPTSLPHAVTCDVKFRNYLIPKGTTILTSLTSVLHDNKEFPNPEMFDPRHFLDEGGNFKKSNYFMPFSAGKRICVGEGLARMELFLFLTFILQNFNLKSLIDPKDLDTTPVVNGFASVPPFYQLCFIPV
CYP2C19 inh: inhibitors of human CYP2C19; P33261; CYP2C19 Supersomes, luciferin-H EGE luminescence, 30 min; inhibition, % at 5 µM; actives 21% (n = 96,000);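 active means CYP2C19 inhibition above a set limit at 5 µM in the primary screen, cut at about 50% in these data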
Numbers stand for hits; 0 = inactive; - = not tested or not shown.

SMILES | CYP2C9 inh | MRP resist rev | MRP1 act | CYP2C9 activ | CYP2C19 act | CYP2C19 inh
Cc1cc(C)nc(NS(=O)(=O)c2ccc(NC(=O)C3(c4ccc([N+](=O)[O-])cc4)CCCC3)cc2)n1 | - | - | 0 | - | - | -
CCOP(=O)(OCC)c1nc(/C=C/c2ccccc2)oc1NCc1ccc(OC)cc1 | 78 | 0 | 0 | 0 | 0 | 98
COC(=O)c1ccc(-n2nnnc2SCc2nn[nH]n2)cc1 | 0 | 0 | 0 | 0 | 0 | 0
Cc1ccccc1OCc1nnc(SCC(=O)Nc2ccc3nc(SCC(=O)Nc4ccccc4)sc3c2)n1C | - | - | 0 | - | - | -
O=c1c2ccccc2nc(SCc2nc(-c3ccccc3)no2)n1-c1ccc(F)cc1 | 59 | 0 | 0 | 0 | 0 | 0
COC(=O)c1cc(OC)c(OC)cc1NC(=S)N1CCCC(CO)C1 (stereo not given) | 0 | 0 | 0 | 0 | 0 | 0
COc1cccc(NCc2cc3c(C(C)(C)C)nn(-c4ccccc4)c3[nH]c2=O)c1 | 82 | 0 | 0 | 0 | 0 | 0
COc1ccc(C(=O)CSc2ncn[nH]2)cc1OC | 0 | 0 | 0 | 0 | 0 | 0
CCC1CCc2c(sc(NC(=O)CSc3nc(-c4ccco4)cc(C(F)(F)F)n3)c2C#N)C1 (stereo not given) | 88.6 | 0 | 0 | 0 | 0 | 68.7
Cc1ccc2oc(-c3cccc(NC(=O)/C=C/c4cccc([N+](=O)[O-])c4)c3C)nc2c1 | - | - | 0 | - | - | -
C=CCNC(=S)N1CCN(c2ccc([N+](=O)[O-])cc2)CC1 | - | - | 0 | - | - | -
CC1Cc2nc(SCC(=O)c3ccccc3)n(Cc3ccccc3)c(=O)c2S1 (stereo not given) | 97 | 0 | 0 | 0 | 0 | 0
CC(=O)CC1(O)C(=O)N(Cc2ccccc2)c2ccccc21 (stereo not given) | 0 | 0 | 0 | 0 | 0 | 0
COc1ccccc1NC(=O)CSc1nnc(COc2ccc(Cl)cc2)n1Cc1ccco1 | 0 | 0 | 0 | 0 | 0 | 0
Cc1ccc(Nc2ccc(-n3ccnc3)nn2)cc1C | 98.8 | - | 0 | 0 | 0 | 100.1
CCCc1cc(=O)[nH]c(SCC(=O)N(Cc2ccccc2)C(C)C)n1 | 85.0 | 0 | 0 | 0 | 0 | 67.7
COCCn1c(C)cc(C(=O)CSc2ccc3ccccc3n2)c1C | 0 | - | 0 | 0 | 0 | 68
Cc1cccc(OCC(=O)N2CCOCC2)c1 | - | - | 0 | - | - | -
Cc1ccc(NC(=O)C2C3C=CC4(CN(Cc5cccnc5)C(=O)C24)O3)cc1 (stereo not given) | 0 | 0 | 0 | 0 | 0 | 0
O=C(CCCn1c(=S)[nH]c2cc3c(cc2c1=O)OCO3)NC1CC1 | 0 | 0 | 0 | 0 | 0 | 0
CCCC1(C(=O)OCC)NC(c2ccc(N(C)C)cc2)C2C(=O)N(c3ccc(OCC)cc3)C(=O)C21 (stereo not given) | 0 | 0 | 0 | 0 | 0 | 73.5
CCOc1ccc(N=c2oc3cc(O)ccc3cc2C(=O)NCC2CCCO2)cc1 (stereo not given) | 0 | 0 | 0 | 0 | 0 | 0
COc1ccccc1NC(=O)CSc1nnnn1Cc1ccccc1 | 0 | 0 | 0 | 0 | 0 | 92
O=C(O)CSCC(=O)Nc1ccc(C2CCCCC2)cc1 | 64 | 0 | 0 | 0 | 0 | 0
CCSc1nc2ccccc2n1CC(=O)N1CCOCC1 | - | - | 0 | - | - | -
SMILES | CYP2C9 inh | MRP resist rev | MRP1 act | CYP2C9 activ | CYP2C19 act | CYP2C19 inh
CCOC(=O)c1cccc(NC(=O)CSc2nnc(-c3ccoc3C)n2CC)c1 | 70 | 0 | 0 | 0 | 0 | 0
COc1ccc(C2CC(=O)C(C=NCCN3CCOCC3)=C(O)C2)cc1 (stereo not given) | - | - | 0 | - | - | -
Cc1noc(/C=C/c2ccco2)c1S(=O)(=O)N1CCC(C(=O)N(C)Cc2ccccc2)CC1 | 76 | 0 | 0 | 0 | 0 | 0
COc1cc(C(=O)Nc2cccc(-c3nncn3C)c2)cc(OC)c1OC | 0 | 0 | 0 | 0 | 0 | 0
CCOCCCn1c(=N)c(C(=O)NCc2ccc3c(c2)OCO3)cc2c(=O)n3ccccc3nc21 | 0 | 0 | 0 | 0 | 0 | 0
COc1cccc(-n2ccnc2SCC(=O)Nc2nccs2)c1 | 0 | 0 | 0 | 0 | 0 | 59.2
COc1ccccc1NC(=O)CSc1nnc(Cc2cccn2C)n1CCc1ccccc1 | 0 | 0 | 0 | 0 | 0 | 0
COc1ccc(S(=O)(=O)N(C)CC(=O)Nc2ccc(F)cc2)cc1 | 0 | 0 | 0 | 2.2 | 0 | 0
CCc1ccc(NCc2cc3c(C)nn(-c4ccccc4)c3[nH]c2=O)cc1 | 92.3 | 0 | 0 | 0 | 0 | 0
COc1ccccc1C(=O)Nc1ccc(S(=O)(=O)N2CCCC2)cc1 | 0 | 0 | 0 | 0 | 0 | 0
C=CCN(CC(=O)NCc1ccccc1)C(=O)c1csnn1 | 0 | 0 | 0 | 0 | 0 | 73
CCc1c(C)nc(SCC(=O)CC(=O)OC(C)C)c(C#N)c1C | 0 | 0 | 0 | 0 | 0 | 77
CCn1c2ccccc2c2cc(NC(=O)COc3ccccc3)ccc21 | - | - | 0 | - | - | -
